# Results published in PubChem BioAssay (NCI).
# The panel holds about 83,000 compounds, 20% with a hit somewhere; the sample as a whole holds those more often.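 Compound tested at a single concentration for 48 hours in 96-well plates; a percent growth value below 10 was scored as active.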 A number with no mark means an inactive call. The source made the active and inactive calls.
# Tested on: HL-60(TB) leukemia
# Assay: NCI-60 one-dose screen, 48 h (100 = growth as untreated, 0 = no growth, -100 = all killed)
# Details: 10 µM unless noted
row,Compound,growth
1,O=C(Nc1ncc(Cc2ccc(Cl)cc2)s1)C1=NCCCCN1,97%
2,CCCCCCNC(=O)Oc1ccc(/C(=C(\C)c2ccccc2)c2ccc(OCCN3CCCCC3)cc2)cc1,31.1%
3,O=S(=O)(c1cc(Cl)ccc1O)c1cc(Cl)ccc1O,74.2%
4,Oc1ccccc1-c1nnc(CNc2ccc(Cl)cc2)o1,4.56% (active)
5,Nc1ncnc2[nH]ncc12,3.02% (active)
6,CCOC(=O)c1sc2ccc(NCc3nc[nH]c3C)cc2c1NC(=O)c1cc(OC)c(OC)c(OC)c1,5.99% (active)
7,COc1ccccc1CNc1nc(N)nc2[nH]c3ccc(O)cc3c12,34.3%
8,O=[N+]([O-])c1ccc(/C(=C/c2ccccc2)[n+]2ccccc2)cc1,110%
9,Nc1c(C(=O)Nc2ccccc2)sc2nc3c(cc12)CN(CCc1ccccc1)CC3,102%
10,O=C(NCCNc1nccc(-n2ccc3cccnc32)n1)c1ccc(C(F)(F)F)cc1,107%
11,O=C(COC(=O)[C@H](C[Se][Se]C[C@H](NC(=O)c1ccc(Br)cc1F)C(=O)OCC(=O)c1ccc(F)cc1)NC(=O)c1ccc(Br)cc1F)c1ccc(F)cc1,-45.3% (active)
12,O=C(COCc1c(-c2ccccc2)no[n+]1[O-])Nc1ccc(C(=O)/C=C/c2ccc3c(c2)OCO3)cc1,88.7%
13,O=C(NCc1ccco1)Nc1cccc2c(NC(=O)NCc3ccco3)cccc12,66.5% [100 µM]
14,Cc1cc(-c2ccc(N=Nc3c(C)nn(-c4ccc(S(=O)(=O)O)cc4)c3O)c(C)c2)ccc1N=Nc1ccc(O)c(C(=O)O)c1,99%
15,Cc1csc(Nc2nc(-c3cccc(Br)c3)nc(C(Cl)(Cl)Cl)n2)n1,9.61% (active)
16,NC(=O)Nc1ccc2ncnc(Nc3cccc(O)c3)c2c1,105%
17,CNC(=O)c1[nH]cc(-c2ccc(OC)cc2)c1-c1cc(OC)c2c(c1OC)OCO2,96.4%
18,O=S(=O)(O)CCI,99.5%
19,COC(=O)c1c2c(c(C)[n+]([O-])c1C)C(=O)C=C(NCc1ccc(Br)cc1)C2=O,-19.4% (active)
20,Cc1cc(SC#N)cc(C(C)(C)C)c1O,74.3%

row,Compound,growth
1,O=C(CC(NC(=O)OCc1ccccc1)C(=O)OCc1ccccc1)OCc1ccccc1 (stereo not given),126%
2,Nc1c2ccccc2nc2ccccc12 (tested in a mixture with another compound),26.8%
3,COc1ccc(/C=C2\SC(=O)N(Cc3cc(=O)oc4ccc(OC)cc34)C2=O)cc1,90.9%
4,COc1cc2c(c(OC)c1)C1c3ccccc3NC(=O)N1CC2 (stereo not given),-3.91% (active)
5,COc1cc(C(=O)/C=C/c2c(-c3cccs3)nc3sc(C)cn23)cc(OC)c1OC,-18.4% (active)
6,CCOC(=O)C1=C(Nc2ccc(OC)cc2)C(N)=NC1=N,3.35% (active)
7,COC1=C(C)C(=O)N2[C@@H]1[C@H](c1ccccc1)OC21C=CC(=O)C=C1,-11.2% (active)
8,COc1ccc(C(=O)/C=C/c2cc(-c3cc(OC)c(OC)c(OC)c3)n[nH]2)cc1OC,3.15% (active)
9,COc1cc(C2NN=C3c4ccccc4CCC32)cc(OC)c1OC (stereo not given),74.1%
10,Cc1ccc(S(=O)(=O)NCC[C@@H]2C[C@H]2c2cc3ccccc3s2)cc1,112%
11,COc1ccc(-c2nnc(SCC(=O)Nc3ccc(C(=O)/C=C/c4ccc(Cl)cc4)cc3)o2)cc1OC,93.1%
12,O=C(CI)OCC(COC(=O)CI)OC(=O)CI,53.3%
13,CC/C=C(\C)C(CCC)(CN=O)C(=O)OCC (stereo not given),110%
14,O=C(CN1C(=O)/C(=C/c2ccc(Cl)cc2)SC1=S)NCCCN1CCOCC1,98.7%
15,C=CCOC1=CC(=O)c2ccccc2C1=O,41.6%
16,C/C(=N\NC(=O)Cn1c(-c2ccc(S(C)(=O)=O)cc2)nc2cc(Cl)ccc21)c1ccc(Cl)cc1,88.2%
17,CCCCCCCCCCCCCCCCCCOc1ccccc1CC(=O)OCC[N+]1(C)CCOCC1,56.1%
18,O=C1c2cccc3cccc(c23)C(=O)N1CCCCN1CCN(CCCCOc2ccc(-c3nc4ccc(N5CCOCC5)cc4[nH]3)cc2)CC1,92.6%
19,O=C1/C=C/[C@@H](O)[C@@H]2C[C@@H](O)C[C@H]2/C=C/CCC[C@H](CCc2ccc(C(F)(F)F)cc2)O1,-10.1% (active)
20,Nc1c(C(=O)Nc2cccc3cnccc23)sc2nc3c(cc12)CN(Cc1ccccc1)CC3,101%
